Assay outcomes from PubChem BioAssay.
Pf Dd2 growth = inhibitors of Plasmodium falciparum Dd2 growth. P. falciparum Dd2 growth, SYBR Green, 72 h. Potency, µM (top dose mostly 28.9 µM), for the others: at the top dose activity, negative = inhibition, most hits filed as inhibitors. AID 1347417. 120,000 tested, 4.3% active; active = well fitted inhibition curve with a large enough effect;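 note: plate controls were DMSO vehicle for no effect and reference drug for full effect; nearly all actives have a fitted effect of over 65% in size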
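Readout: SYBR Green fluorescence, 485 nm excitation, 535 nm emission, after ~16 h lysis at 37C. Before that, Dd2-infected red cells (2.5% hematocrit) grew 72 h with compound, 29 uM top final concentration.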
* = called active by the depositor; i = inactive; [ ] = another dose, or the depositor's remark. Many of the other results were omitted from the sample, so hits are more common in it than they were. Potency is the fitted concentration of half-maximal effect.

SMILES | Pf Dd2 growth
O=C(Cn1ccn2nc3c(c2c1=O)CCCCC3)Nc1ccccc1F | i
Cc1cc(C(=O)N2CCC(C3CCN(S(C)(=O)=O)CC3)C2)nn1C (stereo not given) | -10%
COc1ccc(S(=O)(=O)N[C@H]2C[C@@H](c3nc(C(C)C)no3)N(C)C2)cc1 | -28%[44.1 µM]
CCc1nc(CN2CCCC(CO)(CC3CC3)C2)cs1 (stereo not given) | 13µM*
CCC(=O)Nc1ccccc1-c1nc2ccccc2n(C(C)C(=O)Nc2ccc(OC)cc2)c1=O (stereo not given) | 10µM*
COCCOC1CN(C2CCN(C(=O)NC(C)C)CC2)C12CCCCC2 (stereo not given) | i
COc1ccc(-c2nc(C3CC3)nc3c2CCN(Cc2ccsc2)CC3)cc1 | 10µM*
O[C@@H]1CN(Cc2ccc(-n3cccn3)cc2)CC[C@H]1c1ccc(F)cc1 | 3.5µM*
O=C1NCCCCCCN(S(=O)(=O)c2ccccc2)[C@H]2CCCC[C@@H]12 | i
COCc1nc(C2CC(=O)N(C3CCCCC3)C2)no1 (stereo not given) | 13%
N#Cc1cccc(-c2ccnc(N[C@H]3CO[C@H]4[C@@H]3OC[C@@H]4NC(=O)C3CCCCC3)n2)c1 | i
O=C(Cc1c[nH]c2ccccc12)N1CCC(Cc2nncn2-c2ccccc2)CC1 | i
C[C@@H]1C(=O)O[C@H]2[C@H]1CC[C@@]1(C)Cc3sc(NCc4ccccc4)nc3[C@@H](C)[C@H]21 | -18%[44.1 µM]
CN1C(=O)C(c2ccccc2)CC12CCN(CCC(=O)O)CC2 (stereo not given) | 10µM*
Cn1cc(C(=O)NCC2CN(C(=O)Cc3cccc(Oc4ccccc4)c3)CC23CN(c2ccccc2)C3)cn1 (stereo not given) | -21%
COc1ccc(NC(=O)C2CCCN(c3cnccn3)C2)c(OC)c1 (stereo not given) | 32%
COc1ccccc1NC(=O)c1cc2ccc3cccnc3c2[nH]1 | i
Cc1ccc(-c2nc3c(c(SCC(=O)N(C)c4ccccc4)n2)Cc2c(CO)cnc(C)c2O3)cc1 | 5.6µM*
CCC(=O)NC[C@H]1Cn2cc(-c3ccccc3)nc2CO1 | i
CC(C)(C)OC(=O)N1CC(NCc2ccc(-c3ccc(OC(F)(F)F)cc3)cc2)C1 | 10µM*
O=C(O)c1ccc(CC2CCN(Cc3cnc(-c4ccco4)nc3)C2)cc1 (stereo not given) | -3%
CC1CCCCN1Cc1c(O)ccc2c(=O)c(-c3ccccc3)coc12 (stereo not given) | 10µM*
COc1ccc(S(=O)(=O)N2CCCC(Cn3c(C)nc4cccnc43)C2)cc1OC (stereo not given) | i
CCOc1ccc(CNC(=O)c2cc(=O)[nH]c3ccc(S(=O)(=O)N4CCCC4)cc23)cc1 | 5%
COc1ccc(S(=O)(=O)N2CCC(c3nnc(-c4ccccc4C)o3)CC2)c(OC)c1 | -12%
SMILES | Pf Dd2 growth
CCNC(=O)N[C@H]1CC[C@]2(C)CC[C@@H]([C@H](C)C(=O)NCc3ccccc3)[C@H](O)[C@H]2[C@@H]1C | 17%[44.1 µM]
CCOc1cc(CNc2ccc(C(=O)O)cc2)ccc1OCc1ccccc1 | 6%
C#CCNC(=O)c1c(-c2ccc(F)cc2)noc1[C@H](C)O | -13%[44.1 µM]
COc1ccc2c(c1)C1(CCN(C(=O)Nc3ccc4c(c3)OCO4)C1)C(=O)N2C (stereo not given) | i
CCc1ccc(NC(=O)N2CCCC(c3noc(COc4ccccc4F)n3)C2)cc1 (stereo not given) | i
O=C1CC2CCCC(C1)N2C(=O)c1ccccn1 | -7%[44.1 µM]
COc1cccc(S(=O)(=O)N2CCC(C(=O)N3CCCCCCNC(=O)CC3)CC2)c1 | i
CCn1cc(S(=O)(=O)N2CCC(c3noc(COC)n3)C2)cn1 (stereo not given) | 11%
F[C@@H]1CN(Cc2nccs2)C[C@@H]1OCc1nc2ccccc2o1 | i
COc1ccc(C2C=C(c3ccccc3)Nc3nc(NC(C)=O)nn32)cc1 (stereo not given) | -30%
CCOc1ccc(C(=O)N2[C@@H]3CC[C@H]2CC(NC(=O)c2cnc(C)cn2)C3)cc1 (stereo not given in full) | -21%
CN(C)[C@@H]1C[C@@H](CO)N(Cc2cc(=O)n3c4c(cccc24)CCC3)C1 | -18%
CCc1nc(-c2c3n(c(=O)n(CC(=O)NC4CCCC4)c2=O)CCCCC3)no1 | -3%
CC(C)c1nc2c(c(-c3ccc(Cl)cc3)n1)CN([S+](=O)([O-])c1cccs1)CC2 | i
CC(NC(=O)c1cccc(Nc2nc3ccccc3n3nnnc23)c1)c1ccccc1 (stereo not given) | 5%
COc1ccccc1OCCNC(=O)C1Cn2cccc2C(=O)N1Cc1cccnc1 (stereo not given) | 5.6µM*
CC1=C(C(=O)Nc2ccc(C)cc2C)C(c2ccc([N+](=O)[O-])cc2)n2ncc(C(=O)Nc3ccc(F)cc3)c2N1 (stereo not given) | 1µM*
CNC(=O)C1(N2CCC[C@H]2C(=O)NCCOC)CCOCC1 | 25%[44.1 µM]
C=CCCC(CN1CCSCC1)Oc1ncc(CC)cn1 (stereo not given) | -14%
Fc1cc(F)cc(Cc2nc3nccc(-c4cccnc4)n3n2)c1 | -13%
COc1ccc(C(=O)N2CCC(N3C(=O)CCC3C(=O)NCc3ccccc3)CC2)cc1 (stereo not given) | -9%
CN1CCc2nc3sc(C(=O)Nc4cccc(C#N)c4)c(N)c3cc2C1 | -23%
CCCc1cc(C(=O)N2CC[C@@H](NC(=O)c3cnccn3)[C@H](O)C2)no1 | 10%
OC1(c2csc(CN3CCc4ccccc4C3)n2)CCN(C2CCC2)CC1 | 10µM*
O[C@@H]1C[C@@H](c2nc(Cc3ccccc3)no2)N(Cc2cc3ccccc3o2)C1 | 14µM*
SMILES | Pf Dd2 growth
Cc1ccc(C)c(CN2C(=O)NC3(CCN(C(=O)c4ccc[nH]c4=O)CC3)C2=O)c1 | 27%
O=C1CCN(Cc2cccc(F)c2)CCCC(c2nc(-c3cccnc3)no2)CCN1 (stereo not given) | -17%
COc1ccccc1CNC(=O)c1ccc(Cn2ccn3nc4c(c3c2=O)CCCC4)cc1 | -2%
COc1ccc2c(c1)c(=O)c(C(=O)c1ccc(Cl)cc1)cn2CC(=O)Nc1ccc2c(c1)OCCO2 | 11µM*
CC(C)NC(=O)C[C@@H]1C[C@H]2O[C@H](CNCc3ccncc3F)[C@@H](O)[C@H]2O1 | 8%[44.1 µM]
COCC1CCCCN1C(=O)c1ccc2oc(CCc3ccccc3)nc2c1 (stereo not given) | -11%
COc1cccc(N2CCN(C(=O)c3nn(C)c4c3CSc3ccc(C)cc3-4)CC2)c1 | 20%
COc1ccc(Cn2c(=O)c3oc4ccccc4c3n(Cc3cccc(F)c3)c2=O)cc1 | -17%
CC(C)CCNC(=O)C1Cn2cccc2C(=O)N1Cc1ccccc1 (stereo not given) | 12%
CN1CCCC2(C1)CN(C)c1ccc(C(=O)NCCc3ccccc3)cc12 (stereo not given) | -27%[44.1 µM]
OCCC1CN(c2ccc(-c3nc(CCCc4ccccc4)no3)cn2)CCO1 (stereo not given) | i
CC(C)NC(=O)N(C1CC1)C1CCOC2(CCN(C(=O)CCCc3ccccc3)CC2)C1 (stereo not given) | i
COc1ccc(-c2nc3c(C)cccc3cc2CN2CCC(O)CC2)cc1OC | -7%
Cc1nc(N2CCC(NC(=O)Cc3ccc(Cl)cc3)CC2)cc(C(F)(F)F)n1 | i
CN(C)C(=O)c1ccc(OC2CCN(C(=O)c3ccoc3)CC2)nc1 | 32%
O=C(Nc1cccn2nc(C3CCC3)nc12)c1ccc(F)cc1 | i
CC(C)CCN1CC[C@@H]2OCC(=O)N(Cc3c[nH]c4ccccc34)[C@H]2CC1 | i
COc1ccc(CN2C(=O)[C@@H]3C[C@@H](CN3C3CCCC3)Oc3ccccc32)cc1 | 10µM*
O=C(NCc1cccc(Cl)c1)c1ccc(NC(=O)N2CC3CCCN3c3ccccc32)cc1 (stereo not given) | 8.9µM*
